Consider 19 compounds from publication PMC11062922 (Nature Chemical Biology, 2023).

Read-outs that look alike come from different tables or passages of the source.

Set-up in all cases: species or system human, MV4-11 + K-562 + COLO205 + SK-N-BE2 + OVCAR-8
Assay [1] concerns GRK6. To be noted: read-out: apparent Kd, compound concentrations: 100 nM and 1000 nM (sheet 'Samples'), n = 1.
In assay [2] the test system is HSP90B1. The note with it: read-out: apparent Kd, n = 1.
Assay [3] relates to MAP2K1. To be noted: read-out: apparent Kd; compound concentrations: 100 nM and 1000 nM (sheet 'Samples'), CATDS: 0.11714915098763; n = 1.
The test system of assay [4] is MAPK10. To be noted: read-out: apparent Kd, compound concentrations: 100 nM and 1000 nM (sheet 'Samples'), n = 1.
The subject of assay [5] is MAPK8. The note with it: read-out: apparent Kd; compound concentrations: 100 nM and 1000 nM (sheet 'Samples'), CATDS: 0.17853758786403801; n = 1.
Assay [6] has as its system MAPK9. The note with it: read-out: apparent Kd, compound concentrations: 100 nM and 1000 nM (sheet 'Samples'), n = 1.
For assay [7], the system named is FGFR1. To be noted: read-out: apparent Kd; compound concentrations:100 nM and 1000 nM (sheet 'Samples'); n = 1.
For assay [8], the system named is FLT4. To be noted: read-out: apparent Kd; compound concentrations:100 nM and 1000 nM (sheet 'Samples'); n = 1.
For assay [9], the system named is PIK3C2A. The note with it: read-out: apparent Kd; compound concentrations:100 nM and 1000 nM (sheet 'Samples'); n = 1.
The test system of assay [10] is FN3KRP. The note with it: read-out: apparent Kd; compound concentrations: 100 nM and 1000 nM (sheet 'Samples'), CATDS: 0.10743943329960801; n = 1.
Assay [11] relates to MAPK11. To be noted: read-out: apparent Kd; compound concentrations: 100 nM and 1000 nM (sheet 'Samples'), CATDS: 0.104421690058707; n = 1.
The subject of assay [12] is MAPK14. To be noted: read-out: apparent Kd; compound concentrations: 100 nM and 1000 nM (sheet 'Samples'), CATDS: 0.43214609476913801; n = 1.
For assay [13], the system named is MAPKAPK2. To be noted: read-out: apparent Kd; compound concentrations: 100 nM and 1000 nM (sheet 'Samples'), CATDS: 0.49442009217898503; n = 1.
Assay [14] concerns PIP4K2C. To be noted: read-out: apparent Kd; compound concentrations: 100 nM and 1000 nM (sheet 'Samples'), CATDS: 0.103791319343203; n = 1.
The subject of assay [15] is FRK. To be noted: read-out: apparent Kd, compound concentrations: 100 nM and 1000 nM (sheet 'Samples'), n = 1.
The test system of assay [16] is HCK. To be noted: read-out: apparent Kd, compound concentrations: 100 nM and 1000 nM (sheet 'Samples'), n = 1.
The test system of assay [17] is LCK. To be noted: read-out: apparent Kd, compound concentrations: 100 nM and 1000 nM (sheet 'Samples'), n = 1.
In assay [18] the test system is LYN. The note with it: read-out: apparent Kd; compound concentrations: 100 nM and 1000 nM (sheet 'Samples'), CATDS: 0.140123988269205; n = 1.
The subject of assay [19] is MAP2K5. The note with it: read-out: apparent Kd, compound concentrations: 100 nM and 1000 nM (sheet 'Samples'), n = 1.
Assay [20] concerns TNK2. The note with it: read-out: apparent Kd; compound concentrations: 100 nM and 1000 nM (sheet 'Samples'), CATDS: 0.21718962243178; n = 1.
Assay [21] has as its system GAK. The note with it: read-out: apparent Kd, compound concentrations: 100 nM and 1000 nM (sheet 'Samples'), n = 1.
Assay [22] relates to TTK. The note with it: read-out: apparent Kd; compound concentrations: 100 nM and 1000 nM (sheet 'Samples'), CATDS: 0.35015598460163; n = 1.
The subject of assay [23] is FLT3. The note with it: read-out: apparent Kd, n = 1.
The test system of assay [24] is MYLK3. The note with it: read-out: apparent Kd; compound concentrations:100 nM and 1000 nM (sheet 'Samples'); n = 1.
Assay [25] concerns TNIK. The note with it: read-out: apparent Kd; compound concentrations:100 nM and 1000 nM (sheet 'Samples'); n = 1.
The subject of assay [26] is TTN. To be noted: read-out: apparent Kd; compound concentrations: 100 nM and 1000 nM (sheet 'Samples'), CATDS: 0.37600950025420299; n = 1.
Assay [27] concerns NLK. The note with it: read-out: apparent Kd; compound concentrations: 100 nM and 1000 nM (sheet 'Samples'), CATDS: 0.239785961160628; n = 1.
Assay [28] deals with RIPK2. To be noted: read-out: apparent Kd; compound concentrations: 100 nM and 1000 nM (sheet 'Samples'), CATDS: 0.40204852474639502; n = 1.
The subject of assay [29] is GSK3A. To be noted: read-out: apparent Kd, n = 1.
Assay [30] relates to GSK3B. The note with it: read-out: apparent Kd, n = 1.
For assay [31], the system named is PRKCA. The note with it: read-out: apparent Kd; compound concentrations: 100 nM and 1000 nM (sheet 'Samples'), CATDS: 0.195929094272485; n = 1.
For assay [32], the system named is PRKCB. The note with it: read-out: apparent Kd; compound concentrations:100 nM and 1000 nM (sheet 'Samples'); n = 1.
The subject of assay [33] is PRKCD. The note with it: read-out: apparent Kd; compound concentrations:100 nM and 1000 nM (sheet 'Samples'); n = 1.
Assay [34] has as its system PRKCQ. The note with it: read-out: apparent Kd; compound concentrations:100 nM and 1000 nM (sheet 'Samples'); n = 1.
Assay [35] relates to RPS6KA6. The note with it: read-out: apparent Kd; compound concentrations:100 nM and 1000 nM (sheet 'Samples'); n = 1.
The test system of assay [36] is RPS6KB1. The note with it: read-out: apparent Kd; compound concentrations:100 nM and 1000 nM (sheet 'Samples'); n = 1.
The test system of assay [37] is PIK3CD. To be noted: read-out: apparent Kd; compound concentrations:100 nM and 1000 nM (sheet 'Samples'); n = 1.
In assay [38] the test system is TAOK3. The note with it: read-out: apparent Kd; compound concentrations:100 nM and 1000 nM (sheet 'Samples'); n = 1.
Assay [39] concerns ILK. The note with it: read-out: apparent Kd; compound concentrations:100 nM and 1000 nM (sheet 'Samples'); n = 1.
The mark [40] stands for this setting: compound concentrations:100 nM and 1000 nM (sheet 'Samples').

Take `CCC(=O)c1c(-c2ccccc2)c2cc(Cl)ccc2c(=O)n1Cc1cc(S(C)(=O)=O)n(CC(N)=O)n1` [TPKI-105]: the potency estimated from few doses in assay [1] (CATDS: 0.114980307902388) was 2180 nM; in assay [2] (compound concentrations: 100 nM and 1000 nM (sheet 'Samples'), CATDS: 0.138909392239214), 1090 nM; in [3], 2010 nM; in assay [4] (CATDS: 0.46372584389591998), 90.1 nM; in assay [5], 543 nM; in assay [6] (CATDS: 0.26244745216645099), 235 nM.
In the case of `COc1cc(OC)cc(-c2cc3cnc(N)nc3nc2NC(=O)NC(C)(C)C)c1` [PFE-PKIS_3], the values for the potency estimated from few doses in assay [7], in [8] and in assay [9] were 85.8 nM, 1380 nM and 2380 nM, respectively.
Turning to `Cl.Cn1c(=O)c(Oc2ccc(F)cc2F)cc2cnc(NC(C)(C)CO)nc21` [RO3305411-001], the potency estimated from few doses in assay [10] is 1390 nM; in assay [4] (CATDS: 0.114459990523153), 1100 nM; in assay [11] it was 1550 nM; in assay [12], 21.6 nM; in assay [6] (CATDS: 0.13499142741698), 640 nM; in assay [13], 16.8 nM. The potency estimated from few doses in assay [14] was 1590 nM.
Take `c1ccc(-c2cnc3nccnn23)cc1` [AH20685XX]: the potency estimated from few doses in assay [1] (CATDS: 1) is 2060 nM.
As for `Cc1ccc(C(=O)Nc2ccc(Nc3ccnc4cc(-c5ccccn5)ccc34)cc2O)cc1.Cl` [GW440146A], the potency estimated from few doses in assay [15] (CATDS: 0.227181560235134) is 250 nM; in assay [16] (CATDS: 0.17687822419951399), 398 nM; in assay [17] (CATDS: 0.18982268752043399), 346 nM; in assay [18], 686 nM; in [19] (CATDS: 0.111910092443395), 1450 nM; in assay [20], 270 nM.
Regarding `COc1cc(N2CCN(C(C)C)CC2)ccc1Nc1nc(Nc2cccc3ncccc23)c2cc[nH]c2n1` [GSK1511931A], the potency estimated from few doses is 83.9 nM in assay [21] (CATDS: 0.87402661457119502) and 1080 nM in assay [22].
With `COc1cc2nccc(Nc3ccc(NC(=O)c4ccc(C)cc4)c(O)c3)c2cc1OC.Cl` [GW440132A], the potency estimated from few doses in assay [15] (CATDS: 0.28944129909261102) was 691 nM; in assay [16] (CATDS: 0.241643180155243), 986 nM; in assay [17] (CATDS: 0.30139088079166299), 643 nM; in [19] (CATDS: 0.19651058590933199), 1640 nM.
With `C/C(Nc1ccc(S(N)(=O)=O)cc1)=C1/C(=O)Nc2ccccc21` [GW335962X], the potency estimated from few doses was 524 nM in assay [23] (setting [40]), 629 nM in assay [24] and 2260 nM in assay [25].
`Nc1ncnc2c1ncn2-c1ccc(Cl)cc1` [AH2635]: the potency estimated from few doses in assay [23] (compound concentrations: 100 nM and 1000 nM (sheet 'Samples'), CATDS: 1) was 1610 nM.
In the case of `c1ccc(Nc2ncc(-c3ccccc3)o2)cc1` [GW549390X], the potency estimated from few doses in assay [23] (compound concentrations: 100 nM and 1000 nM (sheet 'Samples'), CATDS: 0.74599434863178504) is 273 nM; in assay [26] it was 1330 nM.
For `CCS(=O)(=O)c1ccc(OC)c(Nc2ncc(-c3cccc(-c4ccccc4F)c3)o2)c1` [GW678313X], the potency estimated from few doses in assay [8] is 423 nM.
Turning to `COc1cc(Nc2ccnc3ccc(C(F)(F)F)cc23)cc(OC)c1OC` [GW577382X], the potency estimated from few doses was 305 nM in [21] (CATDS: 0.42692129692206698), 1230 nM in assay [27] and 340 nM in [28].
With `C[C@@H]1CCCCN1c1cc(-c2ccc3c(N)n[nH]c3c2)nc(N)n1` [GSK2258759A], in assay [2] (setting [40]), the potency estimated from few doses was 968 nM.
`Cn1cc(C2=C(c3cccc(OCC(O)CO)c3)C(=O)NC2=O)c2ccccc21` (centres unmarked) [RO5198354-000]: the potency estimated from few doses in [29] (compound concentrations: 100 nM and 1000 nM (sheet 'Samples'), CATDS: 0.57799072500507098) was 370 nM; in [30] (compound concentrations: 100 nM and 1000 nM (sheet 'Samples'), CATDS: 0.44055416886874998), 644 nM.
For `Cc1nnc(-c2ccc3occ(-c4ccc(S(C)=O)cc4)c3c2)[nH]1` (centres unmarked) [TPKI-85], the potency estimated from few doses in assay [29] (setting [40]) is 339 nM; in assay [30] (compound concentrations: 100 nM and 1000 nM (sheet 'Samples'), CATDS: 0.41063798470662799), 861 nM.
Consider `CN(C)CC1CCn2c(c(C3=C(c4cn(C)c5ccccc45)C(=O)NC3=O)c3ccccc32)C1` (centres unmarked) [RO0318830-000], for which the potency estimated from few doses in [29] (setting [40]) is 43.8 nM; in assay [30] (setting [40]), 53.4 nM; in assay [31], 30.2 nM; in assay [32], 88.5 nM; in assay [33], 34.5 nM; in assay [34], 123 nM. The potency estimated from few doses in [35] is 56.8 nM; in assay [36], 1600 nM.
With `COc1ccc(C2=C(Nc3cccc(C(=O)O)c3)C(=O)NC2=O)cc1` [SB-390765], the potency estimated from few doses in assay [29] (setting [40]) is 82.8 nM.
For `COc1cccc(C2=C(Nc3cc(Cl)c(O)c(Cl)c3)C(=O)NC2=O)c1` [SB-390767], the potency estimated from few doses in assay [29] (setting [40]) was 528 nM; in [30] (setting [40]) it was 1090 nM; in [37] it was 191 nM; in [38], 1110 nM.
With `COC(=O)Nc1nc2cc(Oc3ccc(NC(=O)Nc4cc(C(F)(F)F)ccc4Cl)cc3)ccc2[nH]1.Cl` [GW697465A], the figures for the potency estimated from few doses in [2] (setting [40]) and in assay [39] were 1220 nM and 2220 nM, respectively.
